Laboratory results published in PubChem BioAssay (NCATS).
Results filed as inconclusive are left out. Activity calls are given as the source filed them. The call rests on the fitted dose curve; in most records, active means well fitted cell-killing curve with a large enough effect; inconclusive means small, poorly fitted or top-dose-only effect; inactive means no such curve, though single readings can be large or run the other way.

Test: qHTS of pediatric cancer cell lines to identify multiple opportunities for drug repurposing: Primary screen for NB1643 cells (AID 1347099); further: nearly all actives have a fitted effect of over 50% in size
Details: NB1643 neuroblastoma viability, CellTiter-Glo luminescence, 48 h; series mostly up to 46 µM
In short: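 Following a 5-hour attachment period, cells at 500-1,000/well received compounds and were cultured for 48 hours. CellTiter-Glo was added and luminescence read to estimate viable, metabolically active cells.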
Potency means the concentration at half of the fitted maximal effect.

SMILES | Potency
CC(=O)N[C@@H]1[C@H](O[C@@H]2c3ccc(c(Cl)c3)Oc3cc4cc(c3O[C@H]3O[C@H](CO)[C@@H](O)[C@H](O)[C@H]3NC(=O)CCCCCCCC(C)C)Oc3ccc(cc3Cl)C[C@H]3NC(=O)[C@H](N)c5ccc(O)c(c5)Oc5cc(O)cc(c5)[C@H](NC3=O)C(=O)N[C@H]4C(=O)N[C@H]3C(=O)N[C@@H]2C(=O)N[C@@H](C(=O)O)c2cc(O)cc(O[C@H]4O[C@H](CO)[C@@H](O)[C@H](O)[C@H]4O)c2-c2cc3ccc2O)O[C@H](CO)[C@@H](O)[C@@H]1O | inactive
Cc1[nH]c(C=C2C(=O)Nc3ccccc32)c(C)c1CCC(=O)O | 3.32 µM (active)
COc1cc2ncnc(Nc3cccc(Br)c3)c2cc1OC | 7.43 µM (active)
N[C@H]1CN(c2c(F)cc3c(=O)c(C(=O)O)cn(C4C[C@@H]4F)c3c2Cl)CC12CC2 (some centres not stated) | inactive
COc1cc(OC)cc(-c2ccc3ncc4ccc(=O)n(-c5ccc(N6CCNCC6)c(C(F)(F)F)c5)c4c3c2)c1 | 11.8 µM (active)
CN(N=O)C(=O)N[C@H]1C(O)OC(CO)[C@@H](O)[C@H]1O (some centres not stated) | inactive
COc1cc(N2CCC(C(N)=O)CC2)ccc1Nc1nc(N)c(Cl)c(Nc2ccccc2S(=O)(=O)C(C)C)n1 | 0.526 µM (active)
CC(C)NC[C@@H](C(=O)N1CCN(c2ncnc3c2[C@H](C)C[C@H]3O)CC1)c1ccc(Cl)cc1 | 3.32 µM (active)
COC(=O)C=CC(=O)OC | 7.43 µM (active)
COc1ccc(C(C)=O)c(O)c1 | 5.26 µM (active)
O=C1NC(O)CCN1[C@@H]1O[C@H](CO)[C@H](O)[C@H]1O (some centres not stated) | inactive
NC(=NCCCCCCN=C(N)N=C(N)Nc1ccc(Cl)cc1)N=C(N)Nc1ccc(Cl)cc1 | 5.26 µM (active)
CCN(CC)Cc1ccc2cc(COC(=O)Nc3ccc(C(=O)NO)cc3)ccc2c1 | 1.18 µM (active)
COc1ccc(S(=O)(=O)Nc2cccnc2Nc2ccc(O)cc2)cc1 | inactive
NC1=N[C@H]2[C@H](CS[C@H]2CCCCC(=O)O)N1 | inactive
C=CCNc1c(O)cc2c(O)c1C[C@@H](C)C[C@H](OC)[C@@H](O)[C@@H](C)C=C(C)[C@H](OC(N)=O)[C@@H](OC)C=CC=C(C)C(=O)N2 | 1.48 µM (active)
Cn1cnc(=N)c2[nH]cnc21 | 0.166 µM (active)
O=C(NC1CC1)c1cccc(-c2ccc3c(NC(=O)C4CC4)n[nH]c3c2)c1 | 0.935 µM (active)
CN[C@@H]1C[C@H]2O[C@@](C)([C@H]1OC)n1c3ccccc3c3c4c(c5c6ccccc6n2c5c31)C(=O)N[C@H]4O | 0.526 µM (active)
COc1cc2c(Nc3ccc(Cl)c(Cl)c3F)ncnc2cc1OCC1C[C@@H]2CN(C)C[C@H]2C1 | 14.8 µM (active)
Oc1ccc([C@@H]2Oc3ccc(O)cc3[C@@H]3CCC[C@@H]32)cc1 | 16.6 µM (active)
COc1cc(C)c(C=CC(C)=CC=CC(C)=CC(=O)O)c(C)c1C | inactive
NC(=O)c1ncn([C@@H]2O[C@H](CO)[C@@H](O)[C@@H]2O)c1O | inactive
CC(=O)NC(CS)C(=O)O (configuration not stated) | inactive

Test: qHTS of pediatric cancer cell lines to identify multiple opportunities for drug repurposing: Primary screen for LAN-5 cells (AID 1347100)
Details: LAN-5 neuroblastoma viability, CellTiter-Glo luminescence, 48 h; series mostly up to 46 µM
In short: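 Cells (500-1,000/well) rested 5 h, then received compounds for 48 h; metabolically active cells were measured by CellTiter-Glo luminescence. Final concentrations spanned up to 46 µM (MIPE, 11-point) or 0.59 nM-46 µM (NPC, 8-point) in primary screens, 11-point in follow-ups.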

SMILES | Potency
C=Cc1c(C)c2cc3nc(cc4[nH]c(cc5nc(cc1[nH]2)C(C)=C5CCC(=O)O)c(CCC(=O)OC)c4C)[C@@]1(C)C3=CC=C(C(=O)OC)[C@H]1C(=O)OC | 0.0526 µM (active)
CCc1ccc(C(=O)Nc2cc(CN3CCN(C)CC3)cc(C(F)(F)F)c2)cc1C#Cc1cnc2ccnn2c1 | 7.43 µM (active)
CC(=O)N[C@@H]1[C@H](O[C@@H]2c3ccc(c(Cl)c3)Oc3cc4cc(c3O[C@H]3O[C@H](CO)[C@@H](O)[C@H](O)[C@H]3NC(=O)CCCCCCCC(C)C)Oc3ccc(cc3Cl)C[C@H]3NC(=O)[C@H](N)c5ccc(O)c(c5)Oc5cc(O)cc(c5)[C@H](NC3=O)C(=O)N[C@H]4C(=O)N[C@H]3C(=O)N[C@@H]2C(=O)N[C@@H](C(=O)O)c2cc(O)cc(O[C@H]4O[C@H](CO)[C@@H](O)[C@H](O)[C@H]4O)c2-c2cc3ccc2O)O[C@H](CO)[C@@H](O)[C@@H]1O | inactive
Cc1[nH]c(C=C2C(=O)Nc3ccccc32)c(C)c1CCC(=O)O | 0.132 µM (active)
N[C@H]1CN(c2c(F)cc3c(=O)c(C(=O)O)cn(C4C[C@@H]4F)c3c2Cl)CC12CC2 (some centres not stated) | 21.1 µM (active)
Nc1nc(N)c2nc(-c3cccc(O)c3)c(-c3cccc(O)c3)nc2n1 | 11.8 µM (active)
C[C@H](CCC(=O)O)[C@H]1CCC2C3C[C@H](O)[C@@H]4C[C@H](O)CC[C@]4(C)C3CC[C@@]21C (some centres not stated) | inactive
CC(C)[C@H](CO)Nc1nc(Nc2cccc(Cl)c2)c2ncn(C(C)C)c2n1 | 11.8 µM (active)
CC(C)NC[C@@H](C(=O)N1CCN(c2ncnc3c2[C@H](C)C[C@H]3O)CC1)c1ccc(Cl)cc1 | 2.96 µM (active)
COC(=O)C=CC(=O)OC | inactive
COc1ccc(C(C)=O)c(O)c1 | inactive
O=C1NC(O)CCN1[C@@H]1O[C@H](CO)[C@H](O)[C@H]1O (some centres not stated) | inactive
CCN(CC)Cc1ccc2cc(COC(=O)Nc3ccc(C(=O)NO)cc3)ccc2c1 | 0.526 µM (active)
COc1ccc(S(=O)(=O)Nc2cccnc2Nc2ccc(O)cc2)cc1 | 0.0469 µM (active)
CNC(=O)c1cccc(-c2ccc3c(N4CCOC[C@H]4C)nc(N4CCOC[C@H]4C)nc3n2)c1 | 4.18 µM (active)
NC1=N[C@H]2[C@H](CS[C@H]2CCCCC(=O)O)N1 | inactive
C=CCNc1c(O)cc2c(O)c1C[C@@H](C)C[C@H](OC)[C@@H](O)[C@@H](C)C=C(C)[C@H](OC(N)=O)[C@@H](OC)C=CC=C(C)C(=O)N2 | 1.87 µM (active)
Cn1cnc(=N)c2[nH]cnc21 | 0.418 µM (active)
O=C(NC1CC1)c1cccc(-c2ccc3c(NC(=O)C4CC4)n[nH]c3c2)c1 | 2.09 µM (active)
CN[C@@H]1C[C@H]2O[C@@](C)([C@H]1OC)n1c3ccccc3c3c4c(c5c6ccccc6n2c5c31)C(=O)N[C@H]4O | 1.32 µM (active)
COc1cc2c(Nc3ccc(Cl)c(Cl)c3F)ncnc2cc1OCC1C[C@@H]2CN(C)C[C@H]2C1 | 11.8 µM (active)
Oc1ccc([C@@H]2Oc3ccc(O)cc3[C@@H]3CCC[C@@H]32)cc1 | 10.5 µM (active)
FC(F)c1nc2ccccc2n1-c1nc(N2CCOCC2)nc(N2CCOCC2)n1 | 1.18 µM (active)
NC(=O)c1ncn([C@@H]2O[C@H](CO)[C@@H](O)[C@@H]2O)c1O | inactive
O=C(Nc1cccc(Nc2ncc(Br)c(NCCc3cnc[nH]3)n2)c1)N1CCCC1 | 0.118 µM (active)
CC(C)OC(=O)[C@H](C)N[P@](=O)(OC[C@H]1O[C@@H](n2ccc(=O)[nH]c2=O)[C@](C)(F)[C@H]1O)Oc1ccccc1 | inactive
CC(=O)NC(CS)C(=O)O (configuration not stated) | inactive
O=C1NC(=O)C(=Cc2ccc3nccc(-c4ccncc4)c3c2)S1 | 0.743 µM (active)
